Results taken from the supplement of paper PMC4466140.

What follows are binders tested against ScBbc1 (assay: SPOT peptide array binding signal intensity (averaged, normalized) (arbitrary units (background-subtracted, floor 0; scale differs between SH3 domains)); higher = stronger binding of the SH3 domain to the peptide).
Outline: (§1)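 GST-SH3 fusions from four yeast species, purified on glutathione Sepharose, were incubated at 10 μg/ml overnight at 4°C on membranes of synthetic 15-mer peptides in which cysteines were replaced with serines. Binding signal is the normalized, background-subtracted spot intensity averaged over replicates, in domain-specific arbitrary units.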
ATNVPVAPPPPPASL was tested, and the “SPOT peptide array binding signal intensity” value was 2.25.

Each binder was assayed against ScBem1-D1 in the same assay as above.
Outline: as §1
For ATNVPVAPPPPPASL, the “SPOT peptide array binding signal intensity” value was ≤ 0.

Each binder was assayed against ScBzz1-D1 in the same assay as above.
Outline: as §1
With ATNVPVAPPPPPASL the “SPOT peptide array binding signal intensity” value was ≤ 0.

Each binder was assayed against ScBzz1-D2 in the same assay as above.
Outline: as §1
In the case of ATNVPVAPPPPPASL, the “SPOT peptide array binding signal intensity” value is reported as 2.

What follows are binders tested against ScCyk3 in the same assay as above.
Outline: as §1
For ATNVPVAPPPPPASL, the “SPOT peptide array binding signal intensity” value was 1.

The binders below were run against ScFus1 in the same assay as above.
Outline: as §1
In the case of ATNVPVAPPPPPASL, the “SPOT peptide array binding signal intensity” value is reported as ≤ 0.

What follows are binders tested against ScHof1 in the same assay as above.
Outline: as §1
In the case of ATNVPVAPPPPPASL, the “SPOT peptide array binding signal intensity” value is reported as ≤ 0.

Each binder was assayed against ScHse1 in the same assay as above.
Outline: as §1
For ATNVPVAPPPPPASL, the “SPOT peptide array binding signal intensity” value was ≤ 0.

The binders below were run against ScLsb1 in the same assay as above.
Outline: as §1
With ATNVPVAPPPPPASL the “SPOT peptide array binding signal intensity” value was 0.25.

Each binder was assayed against ScLsb2 in the same assay as above.
Outline: as §1
In the case of ATNVPVAPPPPPASL, the “SPOT peptide array binding signal intensity” value is reported as ≤ 0.

Each binder was assayed against ScLsb3 in the same assay as above.
Outline: as §1
With ATNVPVAPPPPPASL the “SPOT peptide array binding signal intensity” value was ≤ 0.

These binders were tested against ScLsb4 in the same assay as above.
Outline: as §1
With ATNVPVAPPPPPASL the “SPOT peptide array binding signal intensity” value was 2.

What follows are binders tested against ScMyo3 in the same assay as above.
Outline: as §1
ATNVPVAPPPPPASL was tested, and the “SPOT peptide array binding signal intensity” value was 1430.

What follows are binders tested against ScMyo5 in the same assay as above.
Outline: as §1
In the case of ATNVPVAPPPPPASL, the “SPOT peptide array binding signal intensity” value is reported as 161.

These binders were tested against ScNbp2 in the same assay as above.
Outline: as §1
ATNVPVAPPPPPASL was tested, and the “SPOT peptide array binding signal intensity” value was ≤ 0.

The binders below were run against ScPex13 in the same assay as above.
Outline: as §1
ATNVPVAPPPPPASL was tested, and the “SPOT peptide array binding signal intensity” value was ≤ 0.

What follows are binders tested against ScRvs167 in the same assay as above.
Outline: as §1
For ATNVPVAPPPPPASL, the “SPOT peptide array binding signal intensity” value was ≤ 0.

What follows are binders tested against ScSho1 in the same assay as above.
Outline: as §1
For ATNVPVAPPPPPASL, the “SPOT peptide array binding signal intensity” value was ≤ 0.

Each binder was assayed against ScSla1-D1-D2 in the same assay as above.
Outline: as §1
In the case of ATNVPVAPPPPPASL, the “SPOT peptide array binding signal intensity” value is reported as ≤ 0.

What follows are binders tested against ScSla1-D3 in the same assay as above.
Outline: as §1
With ATNVPVAPPPPPASL the “SPOT peptide array binding signal intensity” value was 2.25.

The binders below were run against SpAbp1-D1 in the same assay as above.
Outline: as §1
For ATNVPVAPPPPPASL, the “SPOT peptide array binding signal intensity” value was ≤ 0.

Each binder was assayed against SpBbc1 in the same assay as above.
Outline: as §1
For ATNVPVAPPPPPASL, the “SPOT peptide array binding signal intensity” value was ≤ 0.

Each binder was assayed against SpBzz1-D1 in the same assay as above.
Outline: as §1
With ATNVPVAPPPPPASL the “SPOT peptide array binding signal intensity” value was 125.

Each binder was assayed against SpBzz1-D2 in the same assay as above.
Outline: as §1
In the case of ATNVPVAPPPPPASL, the “SPOT peptide array binding signal intensity” value is reported as ≤ 0.

The binders below were run against SpCyk3 in the same assay as above.
Outline: as §1
ATNVPVAPPPPPASL was tested, and the “SPOT peptide array binding signal intensity” value was ≤ 0.

What follows are binders tested against SpHof1 in the same assay as above.
Outline: as §1
ATNVPVAPPPPPASL was tested, and the “SPOT peptide array binding signal intensity” value was ≤ 0.

Each binder was assayed against SpHof1-2 in the same assay as above.
Outline: as §1
For ATNVPVAPPPPPASL, the “SPOT peptide array binding signal intensity” value was ≤ 0.

The binders below were run against SpHof1-3 in the same assay as above.
Outline: as §1
ATNVPVAPPPPPASL was tested, and the “SPOT peptide array binding signal intensity” value was ≤ 0.

The binders below were run against SpHse1 in the same assay as above.
Outline: as §1
For ATNVPVAPPPPPASL, the “SPOT peptide array binding signal intensity” value was 8.75.

What follows are binders tested against SpLsb1 in the same assay as above.
Outline: as §1
For ATNVPVAPPPPPASL, the “SPOT peptide array binding signal intensity” value was ≤ 0.

Each binder was assayed against SpLsb4 in the same assay as above.
Outline: as §1
With ATNVPVAPPPPPASL the “SPOT peptide array binding signal intensity” value was ≤ 0.

These binders were tested against SpMyo1 in the same assay as above.
Outline: as §1
ATNVPVAPPPPPASL was tested, and the “SPOT peptide array binding signal intensity” value was 339.

These binders were tested against SpNbp2 in the same assay as above.
Outline: as §1
ATNVPVAPPPPPASL was tested, and the “SPOT peptide array binding signal intensity” value was 27.5.

The binders below were run against SpPex13 in the same assay as above.
Outline: as §1
With ATNVPVAPPPPPASL the “SPOT peptide array binding signal intensity” value was ≤ 0.

Each binder was assayed against SpRvs167 in the same assay as above.
Outline: as §1
For ATNVPVAPPPPPASL, the “SPOT peptide array binding signal intensity” value was ≤ 0.

These binders were tested against SpSla1-D1-D2 in the same assay as above.
Outline: as §1
For ATNVPVAPPPPPASL, the “SPOT peptide array binding signal intensity” value was ≤ 0.

These binders were tested against SpSla1-D3 in the same assay as above.
Outline: as §1
With ATNVPVAPPPPPASL the “SPOT peptide array binding signal intensity” value was ≤ 0.
